CHT inh – human CHT choline transport inhibition | Q9GZV3 | CHT-expressing cells, membrane potential dye, choline response; hits give low values | B-score at 10 µM | actives 0.86% (n = 310,000);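 active = B-score over 3 SD under the library average, and starting fluorescence ratio not unusually high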;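 note: choline stimulus applied at its EC90 after an EC20 pre-addition; B-score computed on integrated fluorescence ratio after choline addition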
TMEM16A act – mouse TMEM16A channel activation, primary screen; HEK293 TMEM16A/YFP-H148Q/I152L, iodide quench fluorescence; hits give low values; Q8BHY3; actives 0.3% (n = 340,000); B-score at 10 µM;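 active = fluorescence-ratio B-score plate-corrected deviation score at least 3 library SD below zero, with starting fluorescence score within 5 deviations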;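 note: channel opened by trigger with iodide after compound preincubation; score built on the fluorescence ratio of max minus min over baseline; more negative score means more quench and so TMEM16A activation or potentiation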
Target sequence (Q8BHY3 whole entry, looked up): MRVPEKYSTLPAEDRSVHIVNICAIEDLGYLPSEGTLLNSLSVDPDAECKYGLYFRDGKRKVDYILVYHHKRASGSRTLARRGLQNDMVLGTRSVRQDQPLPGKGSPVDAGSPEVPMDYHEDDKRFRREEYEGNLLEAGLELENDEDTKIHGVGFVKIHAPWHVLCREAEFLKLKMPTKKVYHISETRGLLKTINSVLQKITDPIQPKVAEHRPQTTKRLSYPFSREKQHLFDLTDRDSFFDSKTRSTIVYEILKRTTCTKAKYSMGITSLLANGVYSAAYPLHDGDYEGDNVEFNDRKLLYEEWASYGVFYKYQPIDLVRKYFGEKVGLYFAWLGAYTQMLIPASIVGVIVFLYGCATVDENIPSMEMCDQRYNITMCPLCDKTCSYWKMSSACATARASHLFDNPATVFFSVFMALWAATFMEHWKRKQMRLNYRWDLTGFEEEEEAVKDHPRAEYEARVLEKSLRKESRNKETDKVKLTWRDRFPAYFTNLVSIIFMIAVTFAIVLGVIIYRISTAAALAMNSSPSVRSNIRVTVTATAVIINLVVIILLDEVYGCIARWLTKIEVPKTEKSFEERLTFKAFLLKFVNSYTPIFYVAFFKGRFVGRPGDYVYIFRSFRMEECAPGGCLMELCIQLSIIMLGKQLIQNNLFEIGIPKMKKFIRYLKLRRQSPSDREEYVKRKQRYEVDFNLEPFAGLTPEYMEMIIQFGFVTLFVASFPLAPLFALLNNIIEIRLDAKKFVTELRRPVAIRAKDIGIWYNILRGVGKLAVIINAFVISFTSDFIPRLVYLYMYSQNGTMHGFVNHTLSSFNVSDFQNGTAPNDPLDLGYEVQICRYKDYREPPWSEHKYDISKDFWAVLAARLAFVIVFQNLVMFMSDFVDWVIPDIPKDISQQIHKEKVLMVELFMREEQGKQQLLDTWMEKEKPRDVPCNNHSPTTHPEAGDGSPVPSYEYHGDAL
TMEM16A inh – mouse TMEM16A channel inhibition, primary screen. Q8BHY3. HEK293 TMEM16A/YFP iodide influx fluorescence, ionomycin. normalized B-score (activity score, 25-100; higher = stronger inhibition) at 10 µM. actives 1.2% (n = 310,000);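 active = ratio plate-corrected score three or more library SD toward inhibition, starting fluorescence score within five deviations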;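 note: score derived from kinetic fluorescence span divided by baseline fluorescence per well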
CHT PAM – allosterically activates the human high affinity choline transporter; actives 0.49% (n = 310,000); B-score at 10 µM; CHT-expressing cells, membrane potential dye, choline EC20; hits give high values; LV-AA mutant CHT in HEK293 cells; Q9GZV3; AID 488977;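 active = initial fluorescence not abnormally high and integrated response B-score, plate-corrected, over 3 SD above library mean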
Starred values were filed as active, the others as inactive; i = inactive; x = no result given; ! = not confirmed by another sample. Hits are enriched below; roughly 2.4% of the tested compounds scored in any of these assays.

SMILES	CHT inh	TMEM16A act	TMEM16A inh	CHT PAM
Cc1ccc(CNc2ccc3c(c2)ncn3C(C)C)cc1	i	-13*	i	i
O=S(=O)(Cc1cc(-c2ccc(Cl)cc2)no1)c1ccccc1	i	i	i	i
NNC(=O)CN1CCN(c2ncc(C(F)(F)F)cc2Cl)CC1	i	i	i	i
N#Cc1cc([N+](=O)[O-])ccc1N1CCCC1	i	i	i	i
S=C(NCc1ccco1)Nc1ccc(Cl)c(Cl)c1	i	i	25*	i
Nc1nc2c(s1)CC(c1ccccc1)CC2 (stereo not given)	i	i	25*	i
Cc1ccc(-c2[nH]nc3c2C(c2ccccc2OC(=O)N2CCOCC2)C(C#N)=C(N)O3)cc1 (stereo not given)	i	x	i	i
O=C(Nc1ccccc1C(=O)N1CCCC1)C1CCN(c2ncccn2)CC1	i	i	i	i
CCOc1ccc(/C=N/NC(=O)c2nnn(-c3nonc3N)c2COc2ccc(F)cc2)cc1	i	-5.8*	i	i
CN1C(=O)/C(=C\c2cc(N=Nc3ccccc3)ccc2O)SC1=S	i	i	100*	i
CCc1ccccc1N(C)S(=O)(=O)c1ccc(-c2cc(C)no2)s1	i	-28*	i	i
O=C(OCC(=O)N1CCN(c2ccccc2)CC1)c1ccccc1[N+](=O)[O-]	i	i	i	i
CCCn1c(CN(C)Cc2ccccc2)nc2c1c(=O)n(C)c(=O)n2C	i	i	i	i
CC(=O)Nc1ccc(S(=O)(=O)N2CCN(C(=O)c3ncoc3-c3cccc(C)c3)CC2)cc1	i	i	i	i
CCN1C(=O)C2(SC(NC(C)=O)=NN2C(C)=O)c2cc(C)cc(C)c21 (stereo not given)	i	i	i	i
CCOCc1cnc(C)nc1NCC(=O)c1c(C)n(C)c2ccc(OC)cc12	x	i	x	x
Cc1cccc(NC(=O)c2cc(-c3cc(C)ccc3O)n[nH]2)c1	i	i	i	i
CN(C)Cc1c(C(=O)N/N=C/c2cccc(OCc3ccc(F)cc3)c2)nnn1-c1nonc1N	i	i	i	i
CCCCNC(=O)CSc1nc2cc(OC)c(OC)cc2c(=O)n1Cc1ccc(OC)cc1	i	i	i	i
Cc1ccc(CC(=O)N2CCN(c3ccc([N+](=O)[O-])cc3)CC2)cc1	i	i	i	i
CCOc1ccc(NC(=O)COC(=O)c2ncc(Cl)c(Cl)c2Cl)cc1	i	i	i	i
COc1ccc2nc3ccccc3[n+]([O-])c2c1	x	-10*	x	x
Cc1onc(-c2ccccc2)c1C(=O)NCc1ccco1	i	-16*	i	i
CS(=O)(=O)N(CCc1ccccc1)CC(=O)Nc1ccc(OCc2ccccc2)cc1	i	-20*	i	i
COc1cc(C)cc(OC)c1OCC(=O)Nc1cc(C)on1	x	i	x	x
SMILES	CHT inh	TMEM16A act	TMEM16A inh	CHT PAM
CCC(C)NC(=O)CN1c2cccc3cccc(c23)S1(=O)=O (stereo not given)	i	-7.2*	i	i
O=c1cc(-c2cccc([N+](=O)[O-])c2)[nH][nH]1	i	i	i	i
COc1ccc(OC)c(-c2csc(NC(=O)C3=NN(c4ccccc4)C(=O)CC3)n2)c1	i	i	i	i
COc1ccccc1N(CC(=O)NCCSCc1ccccc1)S(=O)(=O)c1ccc(C)cc1	i	i	25*	i
COc1ccc(/C=C/C(=O)c2ccc(C(=O)/C=C/c3ccc(OC)c(OC)c3)cc2)cc1OC	x	i	x	x
CCOc1ccccc1N1CCN(CC(=O)NCCc2ccc(S(N)(=O)=O)cc2)CC1	i	-5.5*	i	i
O=C(Nc1nnc(-c2cccs2)o1)c1cccc(F)c1	i	i	i	i
COC(=O)[C@]1(CC(C)C)N[C@H](c2ccc(-c3cccc(Cl)c3)cc2)[C@@H]2C(=O)N(C)C(=O)[C@@H]21	i	-8.6*	i	i
Cc1cc[n+](-c2[nH]c(=O)sc2/C=N/N=C(\[O-])c2ccccc2)cc1C	x	-5.6*	x	x
N#CC(c1ccc(Cl)cc1)c1ccc2c(C(F)(F)F)cc(C(F)(F)F)nc2n1 (stereo not given)	i	i	100*	i
CCCOc1cccc(-c2cc(C(=O)N/N=C/c3cccnc3)c3ccccc3n2)c1	i	i	25*	i
CN(C)c1ccc(C(=S)N2CCCCCC2)cc1	i	i	i	i
COc1ccc(OCCN2CCN(C(=O)c3ccc(OC(F)F)c(OC)c3)CC2)cc1	i	i	i	i
Cc1noc(C)c1S(=O)(=O)N1CCN(c2ccccc2Cl)CC1	x	i	x	x
O=C(N[C@H](Cc1ccc(Cl)cc1)C(=O)O)OCC1c2ccccc2-c2ccccc21	i	i	i	i
NS(=O)(=O)c1ccc(CNC(=O)Cn2nc(C(F)F)cc2C(F)F)cc1	x	-4.6*	x	x
O=C(NCC(=O)N(c1ccccc1)C(C(=O)NC1CCCC1)c1ccncc1)c1ccco1 (stereo not given)	i	-16*	i	i
Cc1ccc(C)c(OCCC(=O)OCC(=O)NCCc2ccc(S(N)(=O)=O)cc2)c1	i	-4.8*	i	i
CCOc1ccc(NC(=O)CN(C)C(=O)CC(NC(=O)c2ccccc2)c2ccccc2)cc1OCC (stereo not given)	i	-4.9*	i	i
COc1ccc(-c2ccc(CCC(=O)O)n2-c2ccccc2OC)cc1	i	i	i	i
Cc1ccc(NS(=O)(=O)c2ccc(C(=O)N3CCN(c4ncccn4)CC3)cc2)cc1	i	i	25*	i
COc1ccc(C(=O)/C=C/C(=O)N(CC(=O)NC2CCCCC2)CC2CCCO2)c(O)c1 (stereo not given)	i	-6*	100*	i
CCCN1C=CC(=CC=C(C#N)C#N)C=C1	i	-6.5*	i	i
COC(=O)c1ccc2c(c1)C(C)(C)C(/C=C/c1ccccc1O)=[N+]2C	i	i	i	7.2*
CC[n+]1c(/C=C/c2ccc(OC)c(OC)c2)ccc2ccccc21	i	i	i	i
SMILES	CHT inh	TMEM16A act	TMEM16A inh	CHT PAM
O=C1c2ccccc2-c2nnc(-c3ccccc3)cc21	i	i	i	i
COc1ccccc1C(=O)n1nc(-c2cccnc2)nc1N	i	i	i	i
CCOc1ccc(NS(=O)(=O)c2cc(OC)ccc2OC)cc1	i	i	i	i
CC1CCCN(C(=O)Cn2nnc(-c3ccc(S(C)(=O)=O)cc3)n2)C1 (stereo not given)	i	i	i	i
CC1=C(C)/C(=N\OS(=O)(=O)c2ccc(C)cc2)C=CC1=O	i	-4.8*	25*	i
O=C1C(Cc2ccccc2)Nc2ncnc(N3CCOCC3)c2N1Cc1ccc(Cl)cc1 (stereo not given)	i	i	i	i
Cc1c(Br)c([N+](=O)[O-])nn1CC(=O)NCc1ccco1	i	i	i	i

From PubChem BioAssay
